Activity calls are given as the source filed them. Cut-off read from the data, not from the text of the source, unless noted: active = inhibition above about 80%; inactive = the rest.
How the values were obtained:
[1] = LFS_MB_P medulloblastoma growth inhibition, cell-based, chromothripsis tumors, cisplatin or BGB combos (AID 1671449); details: LFS_MB_P medulloblastoma cells;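 note: cells exposed for 96 hours; 0% = vehicle DMSO and 100% = killing by high DMSO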
[2] = HDN33 neuroblastoma growth inhibition, cell-based, chromothripsis tumors, cisplatin or BGB combos (AID 1671450); details: HDN33 neuroblastoma cells, stronger effect = higher value;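 note: cells exposed to compound for four days; 0% = vehicle DMSO and 100% = cell killing by high DMSO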
[3] = ICB984 medulloblastoma cell growth inhibition, synergistic combos for chromothripsis tumors, cisplatin or BGB combos (AID 1671451; call rule not given here;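 note: cells exposed for 96 hours before readout; 0% = vehicle DMSO and 100% = killing by high DMSO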); details: ICB984 medulloblastoma cells, drug combinations, stronger effect = higher value
[4] = LFS_MB_1R medulloblastoma cell growth inhibition, synergistic combos for chromothripsis tumors, cisplatin or BGB combos (AID 1671452); details: LFS_MB_1R medulloblastoma cells, stronger effect = higher value;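 note: cells exposed for 96 hours before readout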
[5] = HTB85 osteosarcoma cell growth inhibition, synergistic combos for chromothripsis tumors, BGB or cisplatin IC20 combos (AID 1671453); details: HTB85 osteosarcoma cells, drug combinations, stronger effect = higher value;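 note: cells exposed for 96 hours before readout; 0% = vehicle DMSO and 100% = high DMSO killing control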
[6] = CRL2098 osteosarcoma cell growth inhibition, synergistic combos for chromothripsis tumors, BGB or cisplatin IC20 combos (AID 1671454); details: CRL2098 osteosarcoma cells, drug combinations, stronger effect = higher value;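 note: cells exposed for 96 h before readout; 0% = vehicle DMSO and 100% = killing by high DMSO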
[7] = HD-MB03 medulloblastoma cell growth inhibition, synergistic combos for chromothripsis tumors, BGB or cisplatin IC20 combos (AID 1671455; in the data active = inhibition above about 83%;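 note: 0% = vehicle DMSO and 100% = high DMSO as cytotoxic control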); details: HD-MB03 medulloblastoma cells, stronger effect = higher value
[8] = UWB1.289 ovarian carcinoma cell growth inhibition, synergistic combos for chromothripsis tumors, BGB or cisplatin combos (AID 1671456); details: UWB1.289 ovarian carcinoma cells, stronger effect = higher value;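 note: cells exposed to compound for four days; 0% = vehicle DMSO and 100% = killing by high DMSO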
[9] = LFS_MB_2R medulloblastoma cell growth inhibition, synergistic combos for chromothripsis tumors, cisplatin combos (AID 1671457); details: LFS_MB_2R medulloblastoma cells, stronger effect = higher value;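 note: cells exposed to compound for four days before readout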
[10] = MDA-MB-436 breast carcinoma cell growth inhibition, synergistic combos for chromothripsis tumors, BGB or cisplatin combos (AID 1671458; call rule not given here;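 note: cells exposed for 96 hours; 0% = vehicle DMSO and 100% = killing by high DMSO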); details: MDA-MB-436 breast carcinoma growth inhibition, drug combinations, stronger effect = higher value
[11] = UWB1.289_BRCA1 ovarian cancer growth, cell-based, BGB or cisplatin combinations (AID 1671459); details: UWB1.289 BRCA1 ovarian carcinoma, drug combinations, stronger effect = higher value
[12] = human astrocyte viability loss, single and combined drugs, cytotoxicity control for chromothriptic childhood tumor combination screen, cell-based, BGB or cisplatin IC20 combos (AID 1671460); details: Human astrocytes, drug combinations, stronger effect = higher value;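 note: cells exposed to compounds for 96 hours before viability readout; 0% = vehicle and 100% = killing control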
[13] = growth inhibition of BT084 medulloblastoma cells, cell-based, ICGC_MB145, cisplatin and BGB IC40 combos (AID 1671461); details: drug combinations, stronger effect = higher value;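 note: cells exposed to drugs for 96 hours; 0% = vehicle DMSO and 100% = high DMSO full killing control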
[14] = growth inhibition of RCMB18 medulloblastoma cells, cell-based, cisplatin and BGB IC40 combos (AID 1671462); details: stronger effect = higher value;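 note: cells exposed to compound for four days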
[15] = growth inhibition of CRL1545 osteosarcoma cells, cell-based, cisplatin and BGB IC20 combos (AID 1671464); details: stronger effect = higher value;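 note: cells exposed to compound for 96 hours before readout; 0% = vehicle DMSO and 100% = high DMSO killing control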
[16] = viability rescue of complex I mutant cybrids, primary screen, cell-based, galactose medium, ATP luminescence (AID 1645843;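 active = z-score of at least 1.8 in each of two replicates, scored against plate mean and spread of sample wells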;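 note: positive z means more ATP and so rescue of galactose-driven cybrid death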); details: complex I mutant cybrid cells, 72 h, stronger effect = higher value
[17] = at 0.5 µM, stronger effect = higher value
[18] = measured here: combination with BGB IC20, at 0.005 µM
[19] = measured here: combination with BGB IC40, at 0.005 µM
[20] = measured here: combination with BGB IC40, at 0.05 µM
[21] = measured here: combination with cisplatin, at 0.5 µM, stronger effect = higher value
[22] = measured here: combination with cisplatin, at 5 µM, stronger effect = higher value
[23] = measured here: with BGB IC20 combination, at 0.5 µM
[24] = measured here: with cisplatin IC20 combination, at 0.5 µM
[25] = measured here: 5 uM single agent, at 5 µM
[26] = measured here: combination with cisplatin, at 0.5 µM
[27] = measured here: combination with cisplatin, at 5 µM
[28] = measured here: with BGB IC20, at 0.5 µM
[29] = measured here: with BGB IC20, at 5 µM
[30] = measured here: with cisplatin IC20, at 0.5 µM
[31] = measured here: with cisplatin IC20, at 5 µM
[32] = measured here: combination with BGB at IC20, at 0.5 µM
[33] = measured here: combination with cisplatin at IC20, at 0.5 µM
[34] = measured here: combo with BGB at IC20, at 0.5 µM
[35] = measured here: combo with cisplatin at IC20, at 0.5 µM
[36] = measured here: inhibition with BGB combination, at 0.05 µM
[37] = measured here: inhibition with cisplatin combination, at 0.05 µM
[38] = measured here: BGB combination, at 0.5 µM
[39] = measured here: BGB combination, at 5 µM
[40] = measured here: cisplatin combination, at 0.5 µM
[41] = measured here: cisplatin combination, at 5 µM
[42] = BGB combination, concentration series, at 5 µM
[43] = cisplatin combination, concentration series, at 5 µM
[44] = measured here: combo with BGB IC20, at 0.5 µM
[45] = measured here: combo with cisplatin IC20, at 0.5 µM
[46] = cisplatin combination, at 0.5 µM
[47] = measured here: BGB IC40 combination 0.05 uM, at 0.05 µM

Q: Which inhibition [1, 17] does the source give for `COc1cccc2c1C(=O)c1c(O)c3c(c(O)c1C2=O)CC(O)(C(=O)CO)CC3OC1CC(N)C(OC2CCCCO2)C(C)O1` (stereo unspecified) here?
A: -32.3% (inactive)

Q: And the inhibition [1, 18]?
A: 9.11%

Q: And the inhibition [1, 19]?
A: -11.4%

Q: And the inhibition [1, 20]?
A: -11.1%

Q: What about the inhibition [1, 21] of the same compound?
A: -47.4%

Q: What about the inhibition [1, 22] of the same compound?
A: 110%

Q: And the inhibition ([2]; BGB combo, at 5 µM)?
A: 97.2%

Q: And the inhibition ([2]; at 0.5 µM)?
A: 23.8% (inactive)

Q: And the inhibition ([2]; cisplatin combo, at 5 µM)?
A: 99.2%

Q: What about the inhibition [2, 23] of the same compound?
A: 21.1%

Q: And the inhibition [2, 24]?
A: 4.67%

Q: What about the inhibition ([2]; single agent, at 5 µM) of the same compound?
A: 99%

Q: What about the inhibition ([3]; BGB IC20 combo, at 0.005 µM) of the same compound?
A: -23.2%

Q: What about the inhibition ([3]; BGB IC40 combo, at 0.005 µM) of the same compound?
A: -47.6%

Q: What about the inhibition ([3]; BGB IC40 combo, at 0.05 µM) of the same compound?
A: 94.7%

Q: And the inhibition ([3]; at 0.5 µM)?
A: -38.2% (inactive)

Q: And the inhibition ([3]; cisplatin combo, at 0.05 µM)?
A: 94.5%

Q: What about the inhibition ([3]; cisplatin combo, at 0.5 µM) of the same compound?
A: -60.7%

Q: What about the inhibition ([3]; cisplatin combo, at 5 µM) of the same compound?
A: -43.3%

Q: What about the inhibition [3, 25] of the same compound?
A: -14.9%

Q: What about the inhibition ([4]; at 0.5 µM) of the same compound?
A: 60.2% (inactive)

Q: What about the inhibition [4, 20] of the same compound?
A: -55.1%

Q: And the inhibition [4, 26]?
A: 53.5%

Q: What about the inhibition [4, 27] of the same compound?
A: 95%

Q: What about the inhibition ([5]; at 0.5 µM) of the same compound?
A: 56.2% (inactive)

Q: And the inhibition [5, 28]?
A: 23.4%

Q: And the inhibition [5, 29]?
A: 99%

Q: What about the inhibition [5, 30] of the same compound?
A: 91%

Q: And the inhibition [5, 31]?
A: 99.6%

Q: What about the inhibition ([5]; single agent, at 5 µM) of the same compound?
A: 99.2%

Q: What about the inhibition ([6]; at 0.5 µM) of the same compound?
A: 30.1% (inactive)

Q: What about the inhibition [6, 32] of the same compound?
A: 85.5%

Q: And the inhibition [6, 33]?
A: 33.2%

Q: What about the inhibition ([7]; at 0.5 µM) of the same compound?
A: 70.5% (inactive)

Q: And the inhibition [7, 34]?
A: 69.8%

Q: And the inhibition [7, 35]?
A: 77.2%

Q: And the inhibition ([8]; at 0.5 µM)?
A: 12.2% (inactive)

Q: What about the inhibition [8, 36] of the same compound?
A: 26.6%

Q: What about the inhibition [8, 37] of the same compound?
A: -27.7%

Q: What about the inhibition ([9]; at 0.5 µM) of the same compound?
A: -17% (inactive)

Q: What about the inhibition [9, 26] of the same compound?
A: -2.89%

Q: What about the inhibition [9, 27] of the same compound?
A: 86.3%

Q: And the inhibition ([10]; at 0.5 µM)?
A: 24.8% (inactive)

Q: And the inhibition [10, 38]?
A: 4.22%

Q: And the inhibition [10, 39]?
A: 64.7%

Q: What about the inhibition [10, 40] of the same compound?
A: 26.1%

Q: And the inhibition [10, 41]?
A: 84.5%

Q: And the inhibition [11, 42]?
A: 94.3%

Q: What about the inhibition ([11]; at 0.5 µM) of the same compound?
A: 16.1% (inactive)

Q: What about the inhibition [11, 43] of the same compound?
A: 96.5%

Q: And the inhibition ([12]; at 0.5 µM)?
A: 50% (inactive)

Q: And the inhibition [12, 44]?
A: 42.8%

Q: And the inhibition [12, 45]?
A: 39.2%

Q: What about the inhibition ([13]; at 0.5 µM) of the same compound?
A: 2.98% (inactive)

Q: And the inhibition [13, 46]?
A: 23.2%

Q: And the inhibition ([13]; cisplatin combination, at 5 µM)?
A: -6.21%

Q: What about the inhibition [13, 47] of the same compound?
A: -28.8%

Q: And the inhibition ([13]; single agent, at 5 µM)?
A: 27%

Q: And the inhibition ([14]; at 0.5 µM)?
A: 21.9% (inactive)

Q: And the inhibition ([14]; cisplatin combo, at 5 µM)?
A: 71.1%

Q: What about the inhibition ([14]; measured here: BGB IC40 combination, at 0.05 µM) of the same compound?
A: -38.8%

Q: And the inhibition [14, 26]?
A: 44.2%

Q: What about the inhibition ([14]; single agent, at 5 µM) of the same compound?
A: 71.6%

Q: And the inhibition ([15]; at 0.5 µM)?
A: 91.3% (active)

Q: What about the inhibition [15, 23] of the same compound?
A: 85.6%

Q: And the inhibition [15, 24]?
A: 94.1%

Q: What about the inhibition ([15]; single agent, at 0.05 µM) of the same compound?
A: -29.5%

Q: And the inhibition ([15]; single agent, at 5 µM)?
A: 99.5%

Q: With `CCn1cc(-c2cc(C(=O)N3CCCCCC3)c3ccc(C)c(C)c3n2)cn1` as the compound, how does the z-score [16] read?
A: 1.92 (active)

Q: For `CC(C)N(C)C(=O)c1cc(-c2cnc(C(C)(C)C)nc2)nc2cc(F)ccc12`, which z-score [16] is on record?
A: -0.525 (inactive)

Q: For `COc1cc(OC2(C(=O)O)CCSCC2)ccc1CN1CCCNCC1`, which z-score [16] is on record?
A: -0.23 (inactive)

Q: Which results are given for `O=C(CCCCCCC(=O)NO)NO`?
A: inhibition [1, 17]: -16.3% (inactive); inhibition [1, 18]: 3.43%; inhibition [1, 19]: -7.94%; inhibition [1, 20]: -3.7%; inhibition [1, 21]: -17.1%; inhibition [1, 22]: 37.5%; inhibition ([2]; BGB combo, at 5 µM): 16.4%; inhibition ([2]; at 0.5 µM): -16.1% (inactive); inhibition ([2]; cisplatin combo, at 5 µM): -6.26%; inhibition [2, 23]: -13.7%; inhibition [2, 24]: -21.3%; inhibition ([2]; single agent, at 5 µM): -0.771%; inhibition ([3]; BGB IC20 combo, at 0.005 µM): -20.4%; inhibition ([3]; BGB IC40 combo, at 0.005 µM): -41.1%; inhibition ([3]; BGB IC40 combo, at 0.05 µM): -25.8%; inhibition ([3]; at 0.5 µM): -27% (inactive); inhibition ([3]; cisplatin combo, at 0.05 µM): -30.8%; inhibition ([3]; cisplatin combo, at 0.5 µM): -31.2%; inhibition ([3]; cisplatin combo, at 5 µM): -49.1%; inhibition [3, 25]: -5.09%; inhibition ([4]; at 0.5 µM): -25% (inactive); inhibition [4, 20]: -41%; inhibition [4, 26]: -39.7%; inhibition [4, 27]: -49.3%; inhibition ([5]; at 0.5 µM): -16.4% (inactive); inhibition [5, 28]: -21.4%; inhibition [5, 29]: 7.58%; inhibition [5, 30]: -13.1%; inhibition [5, 31]: -1.96%; inhibition ([5]; single agent, at 5 µM): 8.05%; inhibition ([6]; at 0.5 µM): -49.2% (inactive); inhibition [6, 32]: -52%; inhibition [6, 33]: -0.415%; inhibition ([7]; at 0.5 µM): -7.45% (inactive); inhibition [7, 34]: -12.8%; inhibition [7, 35]: -0.883%; inhibition ([8]; at 0.5 µM): -11.1% (inactive); inhibition [8, 36]: 12.4%; inhibition [8, 37]: -20.9%; inhibition ([9]; at 0.5 µM): 7.53% (inactive); inhibition [9, 26]: -13.9%; inhibition [9, 27]: 4.86%; inhibition ([10]; at 0.5 µM): -5.23% (inactive); inhibition [10, 38]: 0.608%; inhibition [10, 39]: 5.89%; inhibition [10, 40]: -7.76%; inhibition [10, 41]: 14.4%; inhibition [11, 42]: 21.1%; inhibition ([11]; at 0.5 µM): -7.22% (inactive); inhibition [11, 43]: 38.6%; inhibition ([12]; at 0.5 µM): -7.15% (inactive); inhibition [12, 44]: -3.26%; inhibition [12, 45]: -13%; inhibition ([13]; at 0.5 µM): -7.26% (inactive); inhibition [13, 46]: -13%; inhibition ([13]; cisplatin combination, at 5 µM): 18.3%; inhibition [13, 47]: -15.2%; inhibition ([13]; single agent, at 5 µM): 28.5%; inhibition ([14]; at 0.5 µM): -4.15% (inactive); inhibition ([14]; cisplatin combo, at 5 µM): 6.83%

From PubChem BioAssay
